# Source: article PMC6792352, “Limited Chemical Structural Diversity Found to Modulate Thyroid Hormone Receptor in the Tox21 Chemical Library” (Environmental Health Perspectives, 2019)
# Structures can show the parent of a compound that is named as a salt.
# Tested on: thyroid hormone receptor (endogenous TRα and TRβ)
# Set-up: species or system GH3-TRE-Luc (rat pituitary); GH3-TRE-Luc luciferase reporter, antagonist mode against 1 nM T3, loss of signal, qHTS
# Conditions: read-out: Average AC50 (uM) GH3-TRE-Antag, antagonist mode, 1 nM T3, no GH3 cytotoxicity hit
row,Compound,AC50 [µM]
1,CC1(C)[C@H](C(=O)OCc2coc(Cc3ccccc3)c2)[C@@H]1/C=C1\CCSC1=O [Kadethrin],48.4
2,CN[C@H]1C[C@@H](N)[C@H](O)[C@@H](O[C@@H]2O[C@H](CO)[C@H](O)[C@@H]3OC4(O[C@H]23)O[C@H]([C@@H](N)CO)[C@H](O)[C@H](O)[C@H]4O)[C@@H]1O (stereo partly shown) [Hygromycin B],12.9
3,"Nc1cc(Cl)c(N)c(Cl)c1 [2,6-Dichloro-1,4-benzenediamine]",78
4,CC1=C(C)S(=O)(=O)CCS1(=O)=O [Dimethipin],86.8
5,CCC(Cc1c(I)cc(I)c(N)c1I)C(=O)O (stereo not shown) [Iopanoic acid],> 20
6,CC(=O)C1(C)CC2=C(CCCC2(C)C)CC1C (stereo not shown) [Isocyclemone E],87.5
7,CN(C)C(=O)Nc1ccc(Oc2ccc(Cl)cc2)cc1 [Chloroxuron],64.2
8,O=C(NOC[C@H](O)CO)c1ccc(F)c(F)c1Nc1ccc(I)cc1F [PD 0325901],4.11
9,"O=C1CCCCCCCCCCCC(=O)OCCO1 [1,4-Dioxacycloheptadecane-5,17-dione]",47.7
10,O=c1[nH]c(=O)n([C@H]2C[C@H](O)[C@@H](CO)O2)cc1F [Floxuridine],4.49
11,Nc1ccc2cc3ccccc3cc2c1 [2-Aminoanthracene],3.18
12,CCN(CC)C(=O)C(C)Oc1cccc2ccccc12 (stereo not shown) [Napropamide],74.1
13,CC1(C)N=C(N)N=C(N)N1c1ccc(Cl)cc1 [Cycloguanil hydrochloride],28.6
14,Clc1ccc(Cn2c(CN3CCCC3)nc3ccccc32)cc1 [Clemizole hydrochloride],13.3
15,N[C@H](C(=O)O)[C@H](O)c1ccc(O)c(O)c1 [Droxidopa],29.5
16,CCCCC/C=C\C/C=C\C/C=C\CCCCC(=O)O [Gamolenic acid],22.9
17,CC(C)(C)C(=O)OCOP(=O)(COCCn1cnc2c(N)ncnc21)OCOC(=O)C(C)(C)C [Adefovir dipivoxil],46.6
18,O=C(Oc1ccccc1)c1ccc2ccccc2c1O [Phenyl 1-hydroxy-2-naphthoate],84.9

row,Compound,AC50 [µM]
1,O=C(/C=C/c1ccccc1)OCc1ccccc1 [Benzyl cinnamate],> 50
2,O=C(N/N=C/c1ccc([N+](=O)[O-])o1)c1ccc(O)cc1 [Nifuroxazide],13.7
3,CC(C)(C)c1ccc2c(S(=O)(=O)O)c(C(C)(C)C)ccc2c1 [Sodium dibunate],> 50
4,"O=C(O)c1cc(I)cc(I)c1I [2,3,5-Triiodobenzoic acid]",> 100
5,CCCCCCCCCCCCCOS(=O)(=O)O [Sodium tridecyl sulfate],67.6
6,O=c1oc2c(O)c(O)cc3c(=O)oc4c(O)c(O)cc1c4c23 [Ellagic acid],12.9
7,Cc1cccc(Oc2ccccc2)c1 [1-Methyl-3-phenoxybenzene],82.5
8,COc1ccc(Cc2nccc3cc(OC)c(OC)cc23)cc1OC [Papaverine hydrochloride],15.6
9,CCCCC(CC)C(=O)OCCOCCOCCOCCOC(=O)C(CC)CCCC (stereo not shown) [Tetraethylene glycol di(2-ethylhexanoate)],82.3
10,CC(=O)[C@H]1CC[C@H]2[C@@H]3CC=C4C[C@@H](O)CC[C@]4(C)[C@H]3CC[C@]12C [Pregnenolone],11.6
11,CCc1cccc(C)c1N(C(=O)CCl)C(C)COC (stereo not shown) [Metolachlor],77
12,COc1ccc(-n2nc(C(F)F)cc2-c2ccc([S+](C)[O-])cc2)cc1 (stereo not shown) [Difpas-pyrazole],70.2
13,CC(C)NCC(O)COc1ccc(CCOCC2CC2)cc1 (stereo not shown) [Betaxolol],39.4
14,CC(C)(O)C(=O)Nc1ccc([N+](=O)[O-])c(C(F)(F)F)c1 [Hydroxyflutamide],> 70
15,CCN(CC)c1ccc2c(C)cc(=O)oc2c1 [7-Diethylamino-4-methylcoumarin],85.7
16,C#Cc1cccc(Nc2ncnc3cc(OCCOC)c(OCCOC)cc23)c1 [Erlotinib],21.9
17,COC(C)(C)CCCC(C)C/C=C/C(C)=C/C(=O)OC(C)C (stereo not shown) [Methoprene],43.4
18,CSc1ccc(/C=C2/C(C)=C(CC(=O)O)c3cc(F)ccc32)cc1 [Sulindac sulfide],24

# Same assay, conditions: read-out: Average AC50 (uM) GH3-TRE-Antag, antagonist mode, 1 nM T3, no GH3 cytotoxicity hit, Average AC50 (uM) GH3-TRE-Antag, 24 h
row,Compound,AC50 [µM]
1,CCCCCCn1cc[n+](C)c1 [1-Hexyl-3-methylimidazolium chloride],65.3
2,CCCCCCn1cc[n+](C)c1 [1-Hexyl-3-methylimidazolium hexafluorophosphate],53.8
3,CCCCCCCCn1cc[n+](C)c1 [1-Methyl-3-octylimidazolium hexafluorophosphate],33
4,CCCCCCn1cc[n+](C)c1 [1-Hexyl-3-methylimidazolium bromide],47.7
